# According to the supplement of paper PMC10849652:
# The full data set covers some 7,900 targets. This sample favours those with a hit. About 0.6% of all pairs of compound and target were hits. Unmarked numbers belong to inactive results.
# Columns and labels:
# Experiment in all cases: log2 fold change, soluble protein after heating vs DMSO (PISA); higher = thermal stabilisation; K562 cells, 10 uM, 30 min; active = over 0.2 and 3.5 SD of the protein, either way, in both replicates (recomputed)
# bafetinib = compound: Cc1ccc(NC(=O)c2ccc(CN3CC[C@H](N(C)C)C3)c(C(F)(F)F)c2)cc1Nc1nccc(-c2cncnc2)n1 [bafetinib]
# Procedure, shortened: (§1)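 K562 cells at 2×10^6 cells/mL were exposed to 10 μM compound for 30 min, then aliquots were heated for 3 min across 48°C-58°C, pooled, and extracted in PBS containing 0.5% NP-40 at 4°C. The supernatant after 21,000xg for 90 min was taken as soluble protein and measured by TMTpro 16plex LC-MS/MS with channel sums equalised. Thermal stability is reported relative to control samples, with values from duplicates. Fold changes are given on a log2 scale.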
# [1] = compound: Cc1cccc(CC(=O)N2CCc3c2ccc(-c2cn(C)c4ncnc(N)c24)c3F)n1
# Procedure, shortened: as §1
# nilotinib = compound: Cc1cn(-c2cc(NC(=O)c3ccc(C)c(Nc4nccc(-c5cccnc5)n4)c3)cc(C(F)(F)F)c2)cn1 [nilotinib]
# Procedure, shortened: as §1
# [2] = compound: Cc1nc(Nc2n[nH]c3c2CN(C(=O)N[C@H](CN(C)C)c2ccccc2)C3(C)C)c2sccc2n1
# Procedure, shortened: as §1
# dasatinib = compound: Cc1nc(Nc2ncc(C(=O)Nc3c(C)cccc3Cl)s2)cc(N2CCN(CCO)CC2)n1 [dasatinib]
# Procedure, shortened: as §1
# [3] = compound: Cc1ncc(-c2ccnc(Nc3ccc(S(C)(=O)=O)cc3)n2)n1C(C)C
# Procedure, shortened: as §1
# [4] = compound: Cn1cc(-c2ccc3c(c2)CCN3C(=O)Cc2cccc(C(F)(F)F)c2)c2c(N)ncnc21
# Procedure, shortened: as §1
# [5] = compound: Cn1cc(-c2ccc3nnc(C(F)(F)c4ccc5ncccc5c4)n3n2)cn1
# Procedure, shortened: as §1
# tipifarnib = compound: Cn1cncc1[C@@](N)(c1ccc(Cl)cc1)c1ccc2c(c1)c(-c1cccc(Cl)c1)cc(=O)n2C [tipifarnib]
# Procedure, shortened: as §1
# mubritinib = compound: FC(F)(F)c1ccc(/C=C/c2nc(COc3ccc(CCCCn4ccnn4)cc3)co2)cc1 [mubritinib]
# Procedure, shortened: as §1
# UniProt Q8IWE5, sequence (Q8IWE5 whole entry, looked up): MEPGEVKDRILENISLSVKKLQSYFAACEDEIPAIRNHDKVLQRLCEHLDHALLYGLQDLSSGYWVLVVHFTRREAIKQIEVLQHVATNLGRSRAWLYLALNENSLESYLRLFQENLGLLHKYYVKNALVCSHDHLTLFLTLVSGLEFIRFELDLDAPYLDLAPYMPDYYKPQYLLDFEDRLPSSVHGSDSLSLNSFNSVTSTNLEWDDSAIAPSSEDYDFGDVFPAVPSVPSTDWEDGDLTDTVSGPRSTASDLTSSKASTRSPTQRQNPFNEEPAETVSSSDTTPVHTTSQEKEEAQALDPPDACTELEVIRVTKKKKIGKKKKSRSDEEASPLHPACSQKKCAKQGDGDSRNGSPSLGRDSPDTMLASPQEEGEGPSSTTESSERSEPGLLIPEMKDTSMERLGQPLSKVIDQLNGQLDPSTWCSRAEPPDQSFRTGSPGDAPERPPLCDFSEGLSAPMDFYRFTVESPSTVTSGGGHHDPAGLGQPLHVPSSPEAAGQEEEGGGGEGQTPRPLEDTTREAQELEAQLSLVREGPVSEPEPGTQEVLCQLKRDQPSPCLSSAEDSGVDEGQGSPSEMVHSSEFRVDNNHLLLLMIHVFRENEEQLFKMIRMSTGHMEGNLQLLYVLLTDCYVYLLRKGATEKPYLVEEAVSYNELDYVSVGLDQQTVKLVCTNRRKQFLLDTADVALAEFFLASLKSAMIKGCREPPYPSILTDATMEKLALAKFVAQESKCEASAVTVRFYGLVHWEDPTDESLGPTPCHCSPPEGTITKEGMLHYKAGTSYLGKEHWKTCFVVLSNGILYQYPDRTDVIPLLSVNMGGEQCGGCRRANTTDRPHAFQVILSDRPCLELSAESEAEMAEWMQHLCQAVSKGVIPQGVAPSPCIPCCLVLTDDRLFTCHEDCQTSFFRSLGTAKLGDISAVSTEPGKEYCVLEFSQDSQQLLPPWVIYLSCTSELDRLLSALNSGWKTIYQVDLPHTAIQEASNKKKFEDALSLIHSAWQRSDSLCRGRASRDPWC
# UniProt O15067, sequence (O15067 whole entry, looked up): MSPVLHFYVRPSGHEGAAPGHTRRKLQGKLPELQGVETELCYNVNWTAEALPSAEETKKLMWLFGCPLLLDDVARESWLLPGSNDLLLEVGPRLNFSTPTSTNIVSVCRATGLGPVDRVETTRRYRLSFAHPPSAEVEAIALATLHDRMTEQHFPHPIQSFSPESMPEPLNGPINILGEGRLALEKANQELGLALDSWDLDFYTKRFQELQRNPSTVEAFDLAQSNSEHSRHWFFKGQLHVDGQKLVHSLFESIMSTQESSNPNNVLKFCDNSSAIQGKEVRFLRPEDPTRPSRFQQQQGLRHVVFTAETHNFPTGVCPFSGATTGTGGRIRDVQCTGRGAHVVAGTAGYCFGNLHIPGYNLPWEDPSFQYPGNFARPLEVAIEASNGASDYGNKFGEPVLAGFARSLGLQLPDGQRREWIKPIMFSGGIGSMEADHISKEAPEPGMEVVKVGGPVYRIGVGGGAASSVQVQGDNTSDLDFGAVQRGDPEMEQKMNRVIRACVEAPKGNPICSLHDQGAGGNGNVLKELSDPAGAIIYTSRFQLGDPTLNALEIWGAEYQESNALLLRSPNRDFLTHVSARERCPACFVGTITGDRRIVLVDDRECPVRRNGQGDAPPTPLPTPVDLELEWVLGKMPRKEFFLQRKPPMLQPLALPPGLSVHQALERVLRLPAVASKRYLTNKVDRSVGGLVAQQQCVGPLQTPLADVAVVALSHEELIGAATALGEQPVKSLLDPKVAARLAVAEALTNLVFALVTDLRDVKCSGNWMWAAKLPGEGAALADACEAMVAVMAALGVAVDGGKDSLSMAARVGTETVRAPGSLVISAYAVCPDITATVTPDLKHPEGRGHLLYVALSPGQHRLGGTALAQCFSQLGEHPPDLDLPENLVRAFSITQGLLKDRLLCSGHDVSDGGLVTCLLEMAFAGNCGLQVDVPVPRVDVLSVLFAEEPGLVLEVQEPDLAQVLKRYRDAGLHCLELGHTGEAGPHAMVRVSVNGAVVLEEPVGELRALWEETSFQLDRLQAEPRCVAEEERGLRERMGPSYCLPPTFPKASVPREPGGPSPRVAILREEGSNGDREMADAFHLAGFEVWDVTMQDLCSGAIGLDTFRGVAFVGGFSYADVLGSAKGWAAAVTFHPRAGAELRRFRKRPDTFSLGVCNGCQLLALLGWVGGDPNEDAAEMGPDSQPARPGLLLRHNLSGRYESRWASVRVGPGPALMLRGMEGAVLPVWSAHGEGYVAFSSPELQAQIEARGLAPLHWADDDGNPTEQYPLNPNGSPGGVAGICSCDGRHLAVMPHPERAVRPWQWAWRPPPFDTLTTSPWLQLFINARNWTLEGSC
# UniProt P46019, sequence (P46019 whole entry, looked up): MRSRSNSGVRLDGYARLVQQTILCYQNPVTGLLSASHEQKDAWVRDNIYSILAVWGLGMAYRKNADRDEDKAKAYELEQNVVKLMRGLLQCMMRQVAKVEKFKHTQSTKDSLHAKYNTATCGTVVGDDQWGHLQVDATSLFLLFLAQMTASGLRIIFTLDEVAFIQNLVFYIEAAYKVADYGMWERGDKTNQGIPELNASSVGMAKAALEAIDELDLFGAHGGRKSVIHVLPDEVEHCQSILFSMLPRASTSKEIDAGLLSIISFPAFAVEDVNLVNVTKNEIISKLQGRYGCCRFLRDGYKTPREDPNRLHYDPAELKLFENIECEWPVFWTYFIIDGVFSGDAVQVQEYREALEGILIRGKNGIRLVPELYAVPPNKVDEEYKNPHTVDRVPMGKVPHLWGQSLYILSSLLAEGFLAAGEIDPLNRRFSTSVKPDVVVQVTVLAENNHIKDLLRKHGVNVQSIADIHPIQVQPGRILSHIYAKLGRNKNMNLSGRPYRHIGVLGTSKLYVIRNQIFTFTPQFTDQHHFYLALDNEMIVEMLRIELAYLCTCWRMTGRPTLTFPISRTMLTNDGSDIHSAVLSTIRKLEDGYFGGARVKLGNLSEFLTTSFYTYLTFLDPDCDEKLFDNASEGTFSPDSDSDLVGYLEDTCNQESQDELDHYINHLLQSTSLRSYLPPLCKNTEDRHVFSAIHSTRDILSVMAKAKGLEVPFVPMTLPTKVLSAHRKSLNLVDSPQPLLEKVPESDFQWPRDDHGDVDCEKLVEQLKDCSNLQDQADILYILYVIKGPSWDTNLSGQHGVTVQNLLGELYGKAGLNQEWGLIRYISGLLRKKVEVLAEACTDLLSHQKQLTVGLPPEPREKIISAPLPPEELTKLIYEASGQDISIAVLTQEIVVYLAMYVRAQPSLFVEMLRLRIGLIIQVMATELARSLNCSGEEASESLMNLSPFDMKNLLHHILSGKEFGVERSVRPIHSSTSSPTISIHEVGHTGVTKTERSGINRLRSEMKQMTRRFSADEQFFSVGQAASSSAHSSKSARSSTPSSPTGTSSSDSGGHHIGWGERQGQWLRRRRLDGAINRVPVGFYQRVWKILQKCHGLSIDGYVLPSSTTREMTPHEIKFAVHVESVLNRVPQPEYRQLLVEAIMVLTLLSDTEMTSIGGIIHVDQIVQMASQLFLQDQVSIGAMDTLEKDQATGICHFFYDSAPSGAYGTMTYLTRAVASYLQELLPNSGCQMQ
# UniProt O00233, sequence (O00233 whole entry, looked up): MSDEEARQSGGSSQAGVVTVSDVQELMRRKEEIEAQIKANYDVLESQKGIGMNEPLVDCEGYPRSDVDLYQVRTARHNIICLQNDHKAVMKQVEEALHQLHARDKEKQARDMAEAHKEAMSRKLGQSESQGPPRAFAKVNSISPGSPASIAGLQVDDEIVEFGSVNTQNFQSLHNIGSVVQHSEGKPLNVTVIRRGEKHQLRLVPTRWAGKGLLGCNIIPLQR
# UniProt P51665, sequence (P51665 whole entry, looked up): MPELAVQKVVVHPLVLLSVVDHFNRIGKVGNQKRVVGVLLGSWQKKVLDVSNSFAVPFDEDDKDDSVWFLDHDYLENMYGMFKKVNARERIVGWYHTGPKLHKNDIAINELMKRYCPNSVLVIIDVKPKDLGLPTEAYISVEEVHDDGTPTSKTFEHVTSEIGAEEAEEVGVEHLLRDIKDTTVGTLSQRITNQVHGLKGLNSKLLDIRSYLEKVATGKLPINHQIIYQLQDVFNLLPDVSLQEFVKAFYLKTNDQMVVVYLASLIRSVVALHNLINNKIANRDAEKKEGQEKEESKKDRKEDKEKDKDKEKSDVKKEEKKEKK
# UniProt P27986, sequence (P27986 whole entry, looked up): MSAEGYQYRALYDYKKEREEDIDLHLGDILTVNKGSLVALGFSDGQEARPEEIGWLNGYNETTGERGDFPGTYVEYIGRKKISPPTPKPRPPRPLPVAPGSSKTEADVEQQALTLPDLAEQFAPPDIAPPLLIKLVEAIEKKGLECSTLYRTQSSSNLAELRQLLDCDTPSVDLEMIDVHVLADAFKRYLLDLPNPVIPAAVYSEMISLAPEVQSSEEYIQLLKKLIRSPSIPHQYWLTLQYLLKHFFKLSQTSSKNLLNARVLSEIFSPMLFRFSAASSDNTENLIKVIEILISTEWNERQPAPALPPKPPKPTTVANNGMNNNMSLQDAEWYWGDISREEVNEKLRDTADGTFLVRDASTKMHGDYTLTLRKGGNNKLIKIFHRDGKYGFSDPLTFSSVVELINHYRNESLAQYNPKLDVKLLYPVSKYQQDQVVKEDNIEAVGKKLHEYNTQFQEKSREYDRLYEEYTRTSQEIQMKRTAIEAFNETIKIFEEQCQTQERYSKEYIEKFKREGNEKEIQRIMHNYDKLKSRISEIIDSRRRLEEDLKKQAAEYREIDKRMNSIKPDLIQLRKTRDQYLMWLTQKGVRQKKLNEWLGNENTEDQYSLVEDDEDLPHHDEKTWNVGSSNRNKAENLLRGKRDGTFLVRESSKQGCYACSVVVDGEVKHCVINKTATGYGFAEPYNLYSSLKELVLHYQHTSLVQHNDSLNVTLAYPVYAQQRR
# UniProt O60925, sequence (O60925 whole entry, looked up): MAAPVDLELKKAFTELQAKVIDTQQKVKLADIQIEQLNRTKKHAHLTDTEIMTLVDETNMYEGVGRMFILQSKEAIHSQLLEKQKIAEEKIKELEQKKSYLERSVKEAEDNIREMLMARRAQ
Target,log2 fold change (bafetinib),log2 fold change [1],log2 fold change (nilotinib),log2 fold change [2],log2 fold change (dasatinib),log2 fold change [3],log2 fold change [4],log2 fold change [5],log2 fold change (tipifarnib),log2 fold change (mubritinib)
PFAS (UniProt O15067),0.033,0.311,-0.359 (active),-0.113,-0.003,0.059,0.341 (active),0.06,0.018,0.52 (active)
POLR2M (UniProt P0CAP2),-0.029,-0.015,-0.011,0.034,0.055,0.138,-0.051,-0.024,0.035,-0.037
PPP1R14A (UniProt Q96A00),-0.058,0.026,-0.01,0.013,0.019,0.026,0.076,-0.055,0,0.033
PRKCA (UniProt P17252),-0.043,-0.066,-0.011,-0.173,-0.233,-0.005,0.082,-0.022,-0.026,0.054
PMM1 (UniProt Q92871),-0.2,0.022,-0.606 (active),-0.152,-0.027,0.003,0.05,0.025,0.134,0.066
PIP4P2 (UniProt Q8N4L2),-0.083,-0.111,0.013,-0.003,0.055,-0.026,-0.03,0.014,0.024,0.005
PRKAR1B (UniProt P31321),0.132,-0.015,0.062,0.012,-0.013,0.097,0.018,0.126,0.147,-0.286
PRUNE1 (UniProt Q86TP1),-0.037,0.045,-0.051,-0.054,-0.178,0.082,-0.045,-0.045,-0.122,-0.056
PNPLA2 (UniProt Q96AD5),0.084,-0.334,0.049,-0.112,-0.113,-0.118,0.056,0.049,-0.026,0.113
POMK (UniProt Q9H5K3),-0.057,0.067,-0.032,-0.029,-0.05,0.016,0,0.034,-0.044,-0.126
PHKA2 (UniProt P46019),-0.107,-0.037,-0.239,0.119,-0.07,-0.157,0.033,-0.051,-0.055,0.082
PSMC2 (UniProt P35998),0.081,0.029,-0.019,0.044,0.034,-0.018,-0.126,-0.013,0.113,-0.031
PFDN1 (UniProt O60925),0.038,-0.041,0.012,0.026,0.076,-0.023,0.153,0.328,-0.061,0.039
POLD1 (UniProt P28340),-0.055,0.023,-0.03,-0.006,-0.049,-0.052,0.063,0.01,-0.066,0.006
PIK3R1 (UniProt P27986),-0.061,0.029,-0.074,0.015,-0.117,0.108,0.009,-0.013,-0.026,0.017
PRKACA (UniProt P17612),-0.044,0.107,-0.038,0.71 (active),-0.107,-0.051,0.01,-0.117,-0.036,0.066
PDCD2L (UniProt Q9BRP1),0.026,0.077,-0.137,0.035,-0.122,-0.062,-0.022,0.015,-0.13,0.018
PSMC3 (UniProt P17980),0.072,-0.033,-0.004,0.059,0.016,-0.017,-0.1,-0.005,0.124,-0.016
PHKG2 (UniProt P15735),-0.047,0.044,-0.177,0.321 (active),-0.306,0.011,-0.024,-0.017,-0.046,-0.127
PEX7 (UniProt O00628),0.101,-0.025,-0.047,0.048,-0.025,-0.007,0.05,0.04,0.034,0.085
PSMD7 (UniProt P51665),0.075,0.009,0.014,0.065,0.054,-0.033,-0.116,-0.01,0.079,0.019
PLEKHM2 (UniProt Q8IWE5),-0.09,-0.024,-0.054,-0.002,-0.072,-0.077,0.001,-0.08,-0.028,0.096
PIP4K2A (UniProt P48426),0.283,0.103,0.077,0.065,0.048,0.588 (active),0.037,0.181,-0.081,-0.06
PEX16 isoform 2 (UniProt Q9Y5Y5),-0.202,0.016,-0.067,0.006,0.004,-0.006,0.079,0.079,-0.067,0.174
PSMB6 (UniProt P28072),0.06,-0.053,0.028,0.049,0.098,-0.011,-0.068,-0.027,0.125,-0.014
PLSCR1 (UniProt O15162),0.011,0.002,-0.004,-0.022,0.052,-0.032,0.024,0.048,0.036,0.148
PTRH2 (UniProt Q9Y3E5),-0.022,0.017,0.039,-0.011,-0.004,0.046,0.044,-0.019,0.042,-0.009
PTPN12 (UniProt Q05209),-0.052,0.008,-0.022,-0.122,-0.059,0.074,-0.116,-0.086,-0.081,0.021
PSMD9 (UniProt O00233),-0.038,0.199,-0.011,0.016,0.037,0.008,0.018,0.034,0.04,0.009
